TEAD-YAP block: TEAD-YAP interaction inhibition. inhibition, % at 9.12 µM. HEK-TIYL cells, TEAD-Gal4/YAP UAS-luciferase luminescence. hit rate 1.4% among 640,000; in the data active means inhibition above about 32%;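 further: 0% = median of test compound wells and 100% = reference inhibitor wells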
MITF primary: inhibitors of human MITF | O75030 | AlphaScreen MITF homodimerization, bead proximity signal | inhibition, % at 2.6 µM | hit rate 0.91% among 650,000 | AID 1259374; in the data active means inhibition above about 50%;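 further: 0% = vehicle wells with protein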
Target sequence (O75030 whole entry, looked up): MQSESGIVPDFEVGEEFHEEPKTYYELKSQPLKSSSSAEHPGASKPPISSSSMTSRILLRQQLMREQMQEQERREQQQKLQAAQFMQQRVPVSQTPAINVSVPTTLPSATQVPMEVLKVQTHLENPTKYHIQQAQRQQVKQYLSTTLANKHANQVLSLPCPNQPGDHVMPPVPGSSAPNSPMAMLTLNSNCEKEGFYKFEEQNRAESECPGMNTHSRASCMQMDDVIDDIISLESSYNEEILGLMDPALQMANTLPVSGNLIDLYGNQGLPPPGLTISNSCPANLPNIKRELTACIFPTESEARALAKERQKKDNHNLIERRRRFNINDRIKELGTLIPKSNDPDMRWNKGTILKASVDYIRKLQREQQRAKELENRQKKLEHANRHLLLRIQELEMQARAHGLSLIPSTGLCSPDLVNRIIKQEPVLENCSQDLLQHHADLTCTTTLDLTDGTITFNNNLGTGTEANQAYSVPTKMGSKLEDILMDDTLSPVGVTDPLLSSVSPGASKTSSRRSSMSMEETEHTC
GPR151 activ: activators of human GPR151 | Q8TDV0 | PathHunter beta-arrestin GPR151 cells, luminescence | activation, % at 11.2 µM | hit rate 1% among 650,000; in the data active means activation above about 4.9%;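 further: 0% = median of compound wells and 100% = cells with positive control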
FBW7 activator: activators of human E3 ligase FBW7 | Q969H0 | AlphaScreen FBW7–phospho-cyclin E peptide binding, activator screen | normalized activity (activation), % at 26.1 µM | hit rate 0.13% among 650,000; in the data active means normalized activity above about 1.9%;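 further: purified mutant Fbw7 with reduced substrate affinity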
Active calls of the source: *. Sampled rows, rich in hits. Any-hit rate of the full collection: about 3.4%.

SMILES | TEAD-YAP block | MITF primary | GPR151 activ | FBW7 activator
COC(=O)c1c(NC(=O)/C=C/C(=O)O)sc(Cc2ccccc2)c1C | 36* | 2 | -1 | 1
COc1ccc2oc(C(=O)OCC(=O)NC(C)(C)C)c(C)c2c1 | -9 | 19 | 0 | 0
CCOC(=O)c1c(NC(=O)/C=C/C(=O)O)sc2c1CCCCCC2 | 35* | -12 | -1 | 0
CCOc1cc(/C=C(/C#N)C(=O)Nc2ccc(O)cc2)cc(Br)c1O | 56* | -9 | -1 | 0
CCOc1cc(/C=C2\C(=O)ON=C2c2ccccc2)ccc1OCc1ccccc1 | -7 | 57* | 2 | 0
CCCS(=O)(=O)c1c(S(=O)(=O)CCC)c2ccc(C(C)=O)cn2c1C(=O)c1ccc(C)cc1 | 5 | 15 | 1 | 0
COc1ccc(Cc2cnc(NC(=O)COc3ccccc3Cl)s2)cc1 | 58* | -14 | 1 | 0
Cc1ccc(CNc2ccc3ncc(-c4cccc(C(=O)NCCN(C)C)c4)n3n2)c(C)c1 | 12 | -7 | 2 | -1
CCOc1ccc(C2Nc3ccc(C(=O)c4ccccc4)cc3NC3=C2C(=O)CCC3)cc1 (centres undefined) | 47* | 17 | 2 | 0
COc1ccc(C(=O)Nn2c(SCC(=O)NCC3CCCO3)nc3ccccc3c2=O)cc1 (centres undefined) | 84* | -4 | -1 | 0
COc1cc(C)c(/C=C2/C(=O)NC(=O)N(Cc3ccco3)C2=O)c(OC)c1 | 9 | 64* | -1 | 0
COc1ccc(S(=O)(=O)NC2CCCCC2)cc1 | -8 | 22 | -2 | 0
Cc1cc(C(=O)NCCCN2CCCC2=O)c2c(C)nn(-c3ccccc3Cl)c2n1 | 2 | 2 | 1 | 0
OCC1CCCN1c1nc(NCc2nc3ccccc3[nH]2)c2ncn(-c3ccccc3)c2n1 (centres undefined) | 48* | 9 | 1 | 0
Oc1c(C=Nc2ccccc2)sc2ccccc12 | 5 | -1 | -1 | 0
COc1ccc(/C(Cl)=C(\C=N\O)c2ccc(OC)cc2)cc1 | -7 | 0 | 1 | 0
COc1cccc(-c2cc(C(=O)Nc3cc(C)nn3-c3ccccc3)no2)c1 | 1 | 3 | 1 | 0
O=C(c1cccc(N2CCCC2=O)c1)N1CCN(c2cccc(Cl)c2)CC1 | 44* | 1 | 0 | 0
CN(C)Cc1c(O)ccc2c(-c3cc4cc(Br)ccc4oc3=O)cc(=O)oc12 | 0 | -10 | -1 | 0
CCC(CC)C(=O)Nc1ccc(S(=O)(=O)N2CCC(c3nc4ccccc4[nH]3)CC2)cc1 | 12 | 16 | 0 | 0
Cc1ccc(OC(=O)c2ccc(Cl)c(Cl)c2)cn1 | 3 | -11 | 0 | 0
Cc1ccc(C(NC(=O)C2CCCCC2)c2ccc3cccnc3c2O)cc1 (centres undefined) | 34* | 30 | 2 | 0
CC(C)N1CCN(Cc2cccn2-c2cccnc2)CC1CCO (centres undefined) | -5 | 2 | -1 | 0
Cc1cnc(Nc2cccnc2)nc1NCc1ccccc1 | 33* | 3 | 4 | 0
CCCCOC(=O)c1ccccc1C(=O)c1ccc2nc(NC(=O)OC)[nH]c2c1 | 39* | 3 | 0 | 0
SMILES | TEAD-YAP block | MITF primary | GPR151 activ | FBW7 activator
O=C(O)CCCCN1C(=O)CSC1=S | 38* | 24 | -1 | 0
COc1cccc(CNC(=O)CCC2CCCN(C(=O)Cc3ccn(C)c3)C2)c1 (centres undefined) | -2 | -17 | 0 | 0
Cc1ccccc1NC(=O)CSc1nc2cc3c(cc2cc1C#N)OCCO3 | 58* | 7 | 0 | 0
Cn1nccc1Nc1nc(NCCc2ccc(O)cc2)c2ncn(-c3ccsc3)c2n1 | 60* | 6 | -2 | 0
C/C(=N/NC(N)=O)c1cc(C(C)(C)C)cc2c1CCC2(C)C | -11 | 5 | 2 | 0
COc1ccc(OC)c(CN2CCN(S(=O)(=O)c3ccccc3)CC2)c1 | -4 | 14 | -1 | 0
COc1cccc(/C=C2\Oc3ccc(O)cc3C2=O)c1O | 97* | 3 | -8 | 0
CS/C(=C\[N+](=O)[O-])Nc1ccc(C(C)(C)C)cc1 | 55* | -14 | -1 | 0
C=CCc1ccccc1OCCOCCNCCOC | 12 | 10 | -1 | 0
CC1=C/C(=N/Nc2nc3ccccc3[nH]2)CC(C)(C)C1 | -22 | 10 | 1 | -1
Cc1ccc(-n2cc(-c3ccc(Cl)cc3)nc2SCC(=O)c2ccccc2)cc1 | -38 | 10 | 1 | 0
O=C(c1ccccc1)N1C(=O)c2ccccc2C1=O | -4 | 26 | 1 | 2.5*
COc1cc2cc(C#N)c(SCC(=O)NCCc3ccccc3)nc2cc1OC | 9 | 5 | -1 | 0
Cc1cc(C(=O)COC(=O)c2cc(Cl)cc(Cl)c2)c(C)n1C | -8 | -1 | -1 | 0
CCC1CN(CC(=O)NCc2cc(F)ccc2C)Cc2cc(OC)ccc2O1 (centres undefined) | -5 | 15 | 1 | 0
CCc1cc(NCc2ccco2)n2nc3nc(C)cc(C)c3c2n1 | 12 | -361 | 0 | 252*
O=C(Nc1cnn(Cc2ccc(F)cc2)c1)c1cc(C2CC2)on1 | 14 | 15 | -1 | 0
CCc1ccccc1NC(=O)c1ncn[nH]1 | -6 | 2 | 0 | 0
CCOCCOC(=O)c1[nH]c2c(c1C)C(=O)CC(c1ccccc1)C2 (centres undefined) | 49* | 9 | 0 | 0
CC(=O)C/C(=N/NC(N)=S)C(F)(F)F | 55* | -5 | 0 | 0

Source: PubChem
